As usually defined, the AC50 is the concentration giving half of the maximal activity seen.

This passage reports outcome and AC50 results from PubChem BioAssay (EPA / NIEHS).

A short description of experiment [1]: ATG_CRE_CIS: Attagene CIS-FACTORIAL HepG2 Assay for human cAMP Responsive Element (CRE) binding protein 3 (AID 2282926). The settings on record: HepG2 CRE cis-reporter, Attagene multiplexed mRNA; actives raise or lower the signal. The gist of the method: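 HepG2 cells transiently transfected with cis-element-driven multiple reporter transcription units; CRE reporter mRNA measured 24 h after dosing by RT-PCR, 6-FAM labelling, HpaI digestion and capillary electrophoresis. Bidirectional fit versus DMSO baseline.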

For experiment [2], the target named is CCAAT/enhancer-binding protein beta (Homo sapiens) (UniProt P17676). Put plainly: ATG_C_EBP_CIS: Attagene CIS-FACTORIAL HepG2 Assay for human CCAAT/Enhancer Binding Protein (C/EBP) beta (AID 2282927). The settings on record: HepG2 Attagene cis-factorial transcription factor reporter; actives raise or lower the signal. The gist of the method: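 HepG2 transiently transfected with multiplexed reporter units under cis-regulatory promoters reporting endogenous C/EBPb activity. After 24 h exposure, reporter mRNA assayed by RT-PCR, fluorescent labelling, HpaI digestion and capillary electrophoresis; bidirectional fitting versus DMSO.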
Sequence of CCAAT/enhancer-binding protein beta (Homo sapiens) (P17676 whole entry, looked up): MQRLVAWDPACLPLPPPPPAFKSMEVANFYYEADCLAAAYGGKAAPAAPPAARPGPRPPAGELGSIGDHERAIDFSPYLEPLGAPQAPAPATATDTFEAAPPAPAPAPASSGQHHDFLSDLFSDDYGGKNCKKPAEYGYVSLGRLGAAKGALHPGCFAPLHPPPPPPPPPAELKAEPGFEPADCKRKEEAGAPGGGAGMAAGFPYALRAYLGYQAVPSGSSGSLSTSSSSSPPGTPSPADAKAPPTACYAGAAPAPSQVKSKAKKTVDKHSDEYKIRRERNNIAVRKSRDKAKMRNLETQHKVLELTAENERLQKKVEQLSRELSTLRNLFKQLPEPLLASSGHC

Experiment [3] in a line: ATG_DR4_LXR_CIS: Attagene CIS-FACTORIAL HepG2 Assay for human Liver X Receptor (LXR), DR4 submotif (AID 2282929). Particulars: HepG2 Attagene DR4 cis-reporter, mRNA transcription; actives raise or lower the signal. The gist of the method:
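DR4 cis-reporter in HepG2, 24 h exposure. Detection: RT-PCR, 6-FAM labelling, CE fragment analysis. Endpoint fitted bidirectionally, DMSO = baseline.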

The nature of experiment [4]: ATG_AP_2_CIS: Attagene CIS-FACTORIAL HepG2 Assay for human Activator Protein 2 (AP-2) (AID 2282932). The settings on record: HepG2 AP-2 cis-reporter, Attagene transcription factor profiling; actives raise or lower the signal. The gist of the method:
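HepG2 cells transiently transfected with cis-element reporter units and exposed for 24 h. Reporter mRNA measured by RT-PCR, FAM labelling, HpaI digestion and capillary electrophoresis. Changes in either direction fitted relative to DMSO.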

Experiment [5] can be described thus: ATG_BRE_CIS: Attagene CIS-FACTORIAL HepG2 Assay for human Bone Morphogenetic Protein (BMP) Response Element (BRE) (AID 2282933). Particulars: HepG2 BMP response element reporter, Attagene transcription factor profiling; actives raise or lower the signal. Summed up:
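HepG2 cells transiently transfected with CIS reporter units (endogenous TF activity, BMP response element), dosed 24 h. Reporter mRNA quantified by RT-PCR, fluorescent labelling and capillary electrophoresis; bidirectional fit vs DMSO baseline.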

The target in experiment [6] is Transcription factor E2F1 (Homo sapiens) (UniProt Q01094). Briefly: ATG_E2F_CIS: Attagene CIS-FACTORIAL HepG2 Assay for human E2F Transcription Factor 1 (AID 2282935). The settings on record: HepG2 Attagene cis-reporter, E2F reporter RNA transcripts; actives raise or lower the signal. Summed up: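 Endogenous E2F1 activity read through cis-promoter reporter units transfected into HepG2. After 24 h compound treatment, reporter mRNA measured by RT-PCR, HpaI digestion and capillary electrophoresis. Bidirectional fit versus DMSO.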
Sequence of Transcription factor E2F1 (Homo sapiens) (Q01094 whole entry, looked up): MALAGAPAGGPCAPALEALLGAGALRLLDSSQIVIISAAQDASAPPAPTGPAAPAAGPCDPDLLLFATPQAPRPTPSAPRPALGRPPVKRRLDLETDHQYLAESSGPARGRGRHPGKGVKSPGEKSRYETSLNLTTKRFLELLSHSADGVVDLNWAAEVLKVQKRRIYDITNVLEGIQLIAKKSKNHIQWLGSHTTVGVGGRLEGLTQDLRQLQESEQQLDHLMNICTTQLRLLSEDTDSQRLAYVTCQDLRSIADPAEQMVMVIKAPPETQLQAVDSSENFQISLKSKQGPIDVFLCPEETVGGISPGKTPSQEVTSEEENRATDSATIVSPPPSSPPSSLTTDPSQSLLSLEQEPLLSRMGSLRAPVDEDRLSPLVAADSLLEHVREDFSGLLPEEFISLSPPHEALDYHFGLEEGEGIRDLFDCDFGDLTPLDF

Experiment [7] can be described thus: ATG_EGR_CIS: Attagene CIS-FACTORIAL HepG2 Assay for human Early Growth Response 1 (EGR1) (AID 2282938). Particulars: HepG2 Attagene CIS-FACTORIAL EGR reporter mRNA; actives raise or lower the signal. Summed up:
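Endpoint derived by bidirectional fitting versus DMSO vehicle. Method: cis-promoter reporter units transfected into HepG2, 24 h dosing, RNA isolation, RT-PCR with 6-FAM primer extension and HpaI digestion, then capillary electrophoresis fluorescence detection.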

The nature of experiment [8]: ATG_M_19_CIS: Attagene CIS-FACTORIAL HepG2 Assay for M19 Transcription Factor (Internal Marker) (AID 2282939). Particulars: HepG2 Attagene CIS-FACTORIAL M19 internal marker reporter; actives raise or lower the signal. The gist of the method:
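HepG2 cells transiently transfected with cis-regulated multiplexed reporter units, dosed 24 h. Reporter mRNA quantified by RT-PCR and capillary electrophoresis; internal background marker fitted bidirectionally versus DMSO.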

Experiment [9] in a line: ATG_Ets_CIS: Attagene CIS-FACTORIAL HepG2 Assay for human Erythroblast Transformation Specific (ETS) (AID 2282941). Particulars: HepG2 ETS cis-reporter transcription, actives raise or lower the signal. Summed up:
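Steps: transfect HepG2 with multiple reporter units; treat compound 24 h; isolate RNA, DNase-treat, reverse-transcribe; PCR-amplify, label with 6-FAM, digest with HpaI; separate by capillary electrophoresis. Activity fitted both directions versus DMSO.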

Experiment [10] addresses Hepatocyte nuclear factor 3-beta (Homo sapiens) (UniProt Q9Y261). Briefly: ATG_FoxA2_CIS: Attagene CIS-FACTORIAL HepG2 Assay for human Forkhead box A2 (FOXA2) (AID 2282942). The settings on record: HepG2 cis-reporter transcription factor activity, 24 h; actives raise or lower the signal. The gist of the method: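 Measured: reporter mRNA induction or loss in HepG2 transiently carrying multiple cis-regulated reporter units, 24 h after dosing. Quantified by RT-PCR plus capillary electrophoresis, normalised to DMSO.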

Experiment [11] is described as follows: ATG_FoxO_CIS: Attagene CIS-FACTORIAL HepG2 Assay for human Forkhead box O (FoxO) (AID 2282943). The settings on record: HepG2 Attagene cis-reporter, FoxO element, mRNA; actives raise or lower the signal. The gist of the method:
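HepG2 cells transiently transfected with cis-element-driven reporter units report endogenous FoxO activity. After 24 h chemical exposure, reporter mRNA quantified by RT-PCR, fluorescent labeling, HpaI digestion and capillary electrophoresis; bidirectional fit versus DMSO.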

Experiment [12] can be described thus: ATG_GATA_CIS: Attagene CIS-FACTORIAL HepG2 Assay for human GATA Binding Protein (AID 2282944). Particulars: HepG2 GATA cis-element reporter, Attagene multiplex mRNA; actives raise or lower the signal. The gist of the method:
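HepG2 cells transiently transfected with multiplexed cis-element reporter units measure endogenous GATA activity; after 24 h compound exposure, reporter mRNA quantified by RT-PCR and capillary electrophoresis. Changes fitted in both directions vs DMSO.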

Experiment [13] can be described thus: ATG_GLI_CIS: Attagene CIS-FACTORIAL HepG2 Assay for human Zinc Finger Protein GLI1 (AID 2282945). Particulars: HepG2, Attagene cis-factorial reporter mRNA, GLI element; actives raise or lower the signal. The gist of the method: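 Transiently transfected HepG2 cells report endogenous transcription factor activity via cis-element-driven reporter units. After 24 h compound exposure, reporter mRNA was measured by RT-PCR with capillary electrophoresis; bidirectional fitting against DMSO baseline.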

The nature of experiment [14]: ATG_M_06_CIS: Attagene CIS-FACTORIAL HepG2 Assay for M06 Transcription Factor (Internal Marker) (AID 2282950). Particulars: HepG2 Attagene CIS-FACTORIAL M06 internal marker reporter; actives raise or lower the signal. The gist of the method: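 Internal background marker within multiplexed cis-reporter HepG2 system. Cells transiently transfected, dosed 24 h; reporter mRNA measured by RT-PCR, HpaI digestion and capillary electrophoresis. Bidirectional fit relative to DMSO.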

Experiment [15] concerns the target Hepatocyte nuclear factor 6 (Homo sapiens) (UniProt Q9UBC0). Put plainly: ATG_HNF6_CIS: Attagene CIS-FACTORIAL HepG2 Assay for human Hepatocyte Nuclear Factor 6 (HNF6) (AID 2282952). Particulars: HepG2 Attagene cis-factorial HNF6 reporter transcription; actives raise or lower the signal. Summed up:
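HepG2 cells transiently transfected with cis-element-driven multiplexed reporter units measuring endogenous transcription factor activity. After 24 h exposure, reporter mRNA quantified by RT-PCR, FAM-labelled fragments and capillary electrophoresis; bidirectional fitting versus DMSO.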

Experiment [16] is described as follows: ATG_MRE_CIS: Attagene CIS-FACTORIAL HepG2 Assay for human Metal Responsive Element (MRE) (AID 2282954). Particulars: HepG2 MRE cis-reporter transcription, Attagene multiplex; actives raise or lower the signal. Summed up: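 HepG2 cells transiently transfected with cis-element-driven reporter units; mRNA measured 24 h after dosing. Reporter transcripts quantified by RT-PCR, FAM labelling, HpaI digestion and capillary electrophoresis; bidirectional fit versus DMSO.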

For experiment [17], the target named is Paired box protein Pax-6 (Homo sapiens) (UniProt P26367). Briefly: ATG_Pax6_CIS: Attagene CIS-FACTORIAL HepG2 Assay for human Paired Box 6 (PAX6) (AID 2282956). The settings on record: HepG2 CIS-FACTORIAL PAX6 reporter transcription, RNA readout; actives raise or lower the signal. The gist of the method:
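Transient MRTU transfection of HepG2 → compound exposure 24 h → TriZol RNA, oligo(dT) RT → PCR, 6-FAM primer extension, HpaI cut → capillary electrophoresis; activity fitted both directions against DMSO.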

Experiment [18] in a line: ATG_PXRE_CIS: Attagene CIS-FACTORIAL HepG2 Assay for human Pregnane X Receptor Element (PXRE) (AID 2282957). Particulars: HepG2 Attagene CIS-FACTORIAL PXRE reporter, mRNA; actives raise or lower the signal. The gist of the method:
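HepG2 cells transiently transfected with cis-element-driven multiplexed reporter units; after 24 h chemical exposure, reporter mRNA measured by RT-PCR, 6-FAM labelling, HpaI digestion and capillary electrophoresis. Bidirectional fitting relative to DMSO.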

A short description of experiment [19]: ATG_Sox_CIS: Attagene CIS-FACTORIAL HepG2 Assay for human SRY-box transcription factor (SOX) (AID 2282960). Particulars: HepG2 Attagene cis-factorial SOX reporter, mRNA; actives raise or lower the signal. Summed up: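 Gain- or loss-of-signal endpoint, fitted bidirectionally with DMSO as negative control. Based on reporter mRNA from transfected HepG2 cells harvested 24 h post-treatment and quantified via RT-PCR and capillary electrophoresis.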

Experiment [20] deals with Androgen receptor (Homo sapiens) (UniProt P10275). Put plainly: ATG_AR_TRANS: Attagene TRANS-FACTORIAL HepG2 Assay for human Androgen Receptor (AR) (AID 2282973; active = hit-call score of the fitted dose curve at least 0.9, where 1 is the maximum). Particulars: HepG2 Attagene TRANS-FACTORIAL AR reporter transcription. The gist of the method:
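HepG2 cells transiently transfected with AR-Gal4 chimera and GAL4-UAS reporter units; chemical exposure 24 h. Reporter mRNA quantified by RT-PCR with fluorescent labelling and capillary electrophoresis; gain-of-signal fitted against DMSO.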

Inconclusive results are not listed. The source made the active and inactive calls. The calls were made as follows, unless noted: active = hit-call score of the fitted dose curve at least 0.9, where 1 is the maximum; inactive = score below 0.9.

Sequence of Hepatocyte nuclear factor 6 (Homo sapiens) (Q9UBC0 whole entry, looked up, the tested form may be a part): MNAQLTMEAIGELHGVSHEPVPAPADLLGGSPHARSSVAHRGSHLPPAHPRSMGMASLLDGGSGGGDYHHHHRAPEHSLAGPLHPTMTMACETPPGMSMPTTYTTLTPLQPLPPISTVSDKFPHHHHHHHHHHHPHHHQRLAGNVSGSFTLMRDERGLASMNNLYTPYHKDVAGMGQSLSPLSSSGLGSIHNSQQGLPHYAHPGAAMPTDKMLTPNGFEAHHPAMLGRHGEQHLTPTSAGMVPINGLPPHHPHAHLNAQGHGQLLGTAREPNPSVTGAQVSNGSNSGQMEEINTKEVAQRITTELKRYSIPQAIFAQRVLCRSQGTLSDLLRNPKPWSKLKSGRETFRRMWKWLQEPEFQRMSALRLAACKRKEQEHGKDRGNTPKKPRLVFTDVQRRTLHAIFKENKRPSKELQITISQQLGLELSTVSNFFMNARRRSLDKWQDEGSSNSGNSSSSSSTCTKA
Sequence of Paired box protein Pax-6 (Homo sapiens) (P26367 whole entry, looked up): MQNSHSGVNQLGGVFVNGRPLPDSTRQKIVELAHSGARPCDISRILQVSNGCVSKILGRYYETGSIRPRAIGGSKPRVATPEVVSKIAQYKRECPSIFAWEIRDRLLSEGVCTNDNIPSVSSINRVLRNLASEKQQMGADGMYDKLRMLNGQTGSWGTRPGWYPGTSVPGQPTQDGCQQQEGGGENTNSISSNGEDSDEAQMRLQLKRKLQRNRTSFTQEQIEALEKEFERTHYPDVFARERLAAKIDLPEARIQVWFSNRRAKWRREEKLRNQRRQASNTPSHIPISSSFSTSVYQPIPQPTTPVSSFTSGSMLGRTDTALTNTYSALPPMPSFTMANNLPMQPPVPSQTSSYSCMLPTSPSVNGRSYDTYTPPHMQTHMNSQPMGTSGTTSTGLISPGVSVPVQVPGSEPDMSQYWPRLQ
Sequence of Hepatocyte nuclear factor 3-beta (Homo sapiens) (Q9Y261 whole entry, looked up): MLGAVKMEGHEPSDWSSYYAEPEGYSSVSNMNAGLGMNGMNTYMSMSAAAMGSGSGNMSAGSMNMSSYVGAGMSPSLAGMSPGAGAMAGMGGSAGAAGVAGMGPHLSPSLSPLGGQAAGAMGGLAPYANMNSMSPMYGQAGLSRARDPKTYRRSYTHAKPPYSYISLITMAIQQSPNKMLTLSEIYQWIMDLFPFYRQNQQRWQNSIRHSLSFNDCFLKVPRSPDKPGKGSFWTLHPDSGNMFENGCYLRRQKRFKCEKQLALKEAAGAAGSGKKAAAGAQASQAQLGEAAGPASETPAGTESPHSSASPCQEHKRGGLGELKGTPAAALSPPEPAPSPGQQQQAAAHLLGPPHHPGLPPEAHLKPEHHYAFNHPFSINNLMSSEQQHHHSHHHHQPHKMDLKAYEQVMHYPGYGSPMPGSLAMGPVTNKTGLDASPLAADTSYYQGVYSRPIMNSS
Sequence of Androgen receptor (Homo sapiens) (P10275 whole entry, looked up, the tested form may be a part): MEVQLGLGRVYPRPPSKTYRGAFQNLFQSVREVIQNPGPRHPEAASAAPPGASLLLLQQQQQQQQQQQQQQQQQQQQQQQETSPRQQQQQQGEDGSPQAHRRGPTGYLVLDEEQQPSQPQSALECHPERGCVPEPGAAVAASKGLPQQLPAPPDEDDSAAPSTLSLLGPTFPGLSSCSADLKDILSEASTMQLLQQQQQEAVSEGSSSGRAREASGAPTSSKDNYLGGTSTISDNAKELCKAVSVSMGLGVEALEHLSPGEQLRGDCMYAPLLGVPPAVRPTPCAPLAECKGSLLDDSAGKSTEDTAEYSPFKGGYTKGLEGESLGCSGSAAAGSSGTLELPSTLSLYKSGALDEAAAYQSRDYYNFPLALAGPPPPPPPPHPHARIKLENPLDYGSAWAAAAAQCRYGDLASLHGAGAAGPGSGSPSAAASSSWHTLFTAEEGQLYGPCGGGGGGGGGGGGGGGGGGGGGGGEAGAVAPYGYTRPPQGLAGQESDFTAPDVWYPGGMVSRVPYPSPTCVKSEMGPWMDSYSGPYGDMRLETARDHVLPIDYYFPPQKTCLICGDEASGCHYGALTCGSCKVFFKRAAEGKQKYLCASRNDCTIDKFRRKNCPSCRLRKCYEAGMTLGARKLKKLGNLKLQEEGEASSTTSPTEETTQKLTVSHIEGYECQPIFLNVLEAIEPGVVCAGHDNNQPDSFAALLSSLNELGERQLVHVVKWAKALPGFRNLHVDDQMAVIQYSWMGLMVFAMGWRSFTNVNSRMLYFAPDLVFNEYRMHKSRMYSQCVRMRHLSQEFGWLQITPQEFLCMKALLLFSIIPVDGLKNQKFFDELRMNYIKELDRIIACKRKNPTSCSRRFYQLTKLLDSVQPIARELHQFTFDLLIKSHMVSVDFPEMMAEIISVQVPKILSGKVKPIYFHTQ

Consider `Nc1ccccc1C(=O)Oc1ccc2ccccc2c1`, for which the compound was called inactive in [1], in [2], in experiment [6], in experiment [7], in [10] and in [14]. In addition, the compound was classed as inactive in [15], in experiment [18] and in experiment [20]. Further, the AC50 in experiment [3] is 63.9 µM (active); in experiment [4], 66.8 µM (active); in [5], 161 µM (active); in experiment [8], 166 µM (active); in experiment [9], 75.7 µM (active); in [11] it was 147 µM (active). The AC50 is 143 µM (active) in experiment [12]; 70.9 µM (active) in experiment [13]; 67.2 µM (active) in experiment [16]; 46.9 µM (active) in experiment [17]; 166 µM (active) in experiment [19].

Turning to `C[C@]12CC[C@H]3[C@@H](CC[C@@]45O[C@@H]4C(O)=C(C#N)C[C@]35C)[C@@H]1CC[C@@H]2O`, the compound was called inactive in experiment [1], in [2], in experiment [3], in [4], in [5] and in experiment [6]. Moreover, the compound was called inactive in experiment [8], in [9], in experiment [10], in [11], in [12] and in experiment [13]. In addition, the call in experiment [14], in [15] and in [19] was inactive. Moreover, the AC50 is 63.3 µM (active) in [7], 62.1 µM (active) in experiment [16], 44.2 µM (active) in experiment [17] and 27.2 µM (active) in [18].

Regarding `CC(=O)/C=C/c1ccccc1`, the compound was called inactive in experiment [1], in experiment [2], in experiment [4], in [6], in experiment [8] and in experiment [9]. In addition, the call in [10], in [11], in experiment [12], in experiment [13] and in experiment [14] was inactive. Also, the AC50 in experiment [3] was 78.1 µM (active); in experiment [5], 50 µM (active); in [7], 69.4 µM (active); in [15], 70.9 µM (active); in [16], 37.8 µM (active); in experiment [17] it was 69 µM (active). Besides, the AC50 in experiment [18] was 26.4 µM (active); in experiment [19], 56.4 µM (active).

Take `O=C1C=CC(=O)C=C1`: the compound was called inactive in [1], in [2], in experiment [3], in experiment [4], in [5] and in [6]. For the same compound, the compound was classed as inactive in experiment [7], in [8], in [9], in experiment [10], in [11] and in experiment [12]. The result in experiment [13], in [14], in [15], in experiment [16], in experiment [17] and in [19] was inactive. Besides, the AC50 in experiment [18] was 26.4 µM (active).

For the compound `C=C(Cl)CCl`, the compound was called inactive in [1], in experiment [2], in experiment [3], in experiment [4], in [5] and in [6]. In addition, the compound was called inactive in experiment [7], in experiment [8], in experiment [9], in experiment [10], in experiment [11] and in experiment [12]. The outcome in experiment [13], in [14], in [15], in experiment [16], in experiment [17] and in [19] was inactive. The AC50 in experiment [18] is 52 µM (active).
